Sampled rows, rich in hits. Any-hit rate of the full collection: about 0.42%.
WNV protease inh: inhibitors of WNV NS2B-NS3 protease, primary screen, biochemical, fluorogenic substrate; Genome polyprotein (West Nile virus), P06935; fluorogenic substrate Ex360/Em465; hits give low values; z-score (test concentration not listed); 0.18% of 65,000 active; AID 577, 2007; in the data active = z-score below about -3
Target sequence (P06935 1371-1501 limits assumed): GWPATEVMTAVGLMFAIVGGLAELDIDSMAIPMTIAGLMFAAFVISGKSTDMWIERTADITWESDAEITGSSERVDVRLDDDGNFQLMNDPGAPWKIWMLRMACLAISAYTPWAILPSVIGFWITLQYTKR
Target sequence (P06935 1502-1679 limits assumed): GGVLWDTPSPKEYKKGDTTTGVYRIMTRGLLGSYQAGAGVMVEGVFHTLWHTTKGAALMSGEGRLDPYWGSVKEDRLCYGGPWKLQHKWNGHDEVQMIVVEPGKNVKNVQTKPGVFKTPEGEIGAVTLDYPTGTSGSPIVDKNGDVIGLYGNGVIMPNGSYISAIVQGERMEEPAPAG
CatB inh: human cathepsin B inhibitors, primary screen, biochemical, fluorogenic substrate; purified cathepsin B, fluorescence; inhibition, %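 (tested at 10 µM)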; 0.1% of 63,000 active; AID 453, 2006; in the data active = inhibition above about 21%;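 note: 0% = enzyme with no compound and 100% = no enzyme blank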
CatS block: inhibitors of human cathepsin S, biochemical, compound mixtures. recombinant cathepsin S, AMC dipeptide fluorescence, pooled mixtures. P25774. inhibition, %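 (tested at 5 µM per compound within 10-compound mixtures)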. 0.06% of 62,000 active; in the data active = inhibition above about 32%, passing the limit was not always enough;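 note: 0% = enzyme without compound and 100% = blank without enzyme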
CatL block: inhibitors of human cathepsin L, biochemical; Procathepsin L (Homo sapiens), P07711; purified cathepsin L, fluorogenic substrate, fluorescence; inhibition, %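 (tested at 10 µM)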; 0.17% of 58,000 active; AID 460, 2006; in the data active = inhibition above about 45%;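 note: 0% = enzyme with no compound and 100% = no enzyme blank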
Target sequence (P07711 114-288 limits assumed): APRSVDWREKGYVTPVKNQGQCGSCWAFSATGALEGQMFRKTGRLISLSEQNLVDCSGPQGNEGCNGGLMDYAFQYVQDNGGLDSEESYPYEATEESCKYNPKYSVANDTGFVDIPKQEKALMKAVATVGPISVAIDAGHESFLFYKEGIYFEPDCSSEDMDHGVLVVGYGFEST
Target sequence (P07711 292-333 limits assumed): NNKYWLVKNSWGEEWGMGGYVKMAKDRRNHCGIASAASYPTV
CatB mix inh: cathepsin B inhibitors from pooled compounds, primary screen, biochemical, compound mixtures, AMC fluorescence. 0.06% of 62,000 active. Purified cathepsin B, AMC dipeptide fluorescence. inhibition, %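 (ten-compound pools at 5 µM per compound and 50 µM total)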. P07858. AID 488, 2006; in the data active = inhibition above about 22%, passing the limit was not always enough;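 note: 0% = enzyme without compound and 100% = no enzyme blank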
The depositor's hits bear a star; . = no result given.

SMILES	WNV protease inh	CatB inh	CatS block	CatL block	CatB mix inh
O=C(c1ccc(Cl)cc1)N1CCN(c2nc(N3CCCCC3)nc(N3CCCCC3)n2)CC1	-0.15	3.9	-21.4	.	-8.7
COc1ccc(-c2ccc(-c3nnn(CC(C)=O)n3)cc2)cc1	0.32	0.9	8.1	6.9	-6.5
CC(C)NC(=O)c1ccc2c(c1)N(CC(=O)N1CCOCC1)C(=O)C(C)(C)O2	-0.08	0.7	-6.5	-2.5	-3.6
Cc1cnc(NC(=O)C(C)N2C(=O)C3CC=CCC3C2=O)s1 (configuration not stated)	-3.41*	2.8	-6.2	.	3.9
COc1ccc(C2C(C(=O)NCc3ccccn3)c3cc(OC)c(OC)cc3C(=O)N2C)cc1 (configuration not stated)	-0.42	5.0	-10.1	58.9*	-3.3
Cc1nnc(SCc2nnc(-c3ccccc3Br)o2)n1-c1ccccc1	-0.35	0.5	5.4	81.6*	7.8
CCCCNC(=O)C(C#N)c1nc2ccccc2nc1N1CCN(c2ccccc2F)CC1 (configuration not stated)	-1.57	0.3	.	2.8	.
CCN(C(=O)COc1cc(=O)n(C)c2ccccc12)c1cccc(Cl)c1	-0.7	57.1*	1.3	-0.9	0.2
CC1CCN(C(=O)C2CCN(C(=O)c3cc4sccc4n3Cc3ccc(F)cc3)CC2)CC1	-1.26	1.3	-2.2	54.0*	1.3
CC(c1nnc(SCC(=O)NC(=O)NCc2ccco2)n1-c1ccc(Cl)cc1)N(C)C (configuration not stated)	0.16	4.6	2.5	60.8*	-5.3
O=C(NCCCN1CCc2ccccc2C1)C1CCN(c2nnc(-n3cccc3)s2)CC1	-0.86	-3.7	2.0	78.0*	-10.0
O=C(NCCCN1CCN(Cc2ccccc2)CC1)C1CCN(c2nnc(-n3cccc3)s2)CC1	-0.66	3.3	8.5	63.8*	1.0
CN(C)c1nc2sc3c(c2c(=O)n1C)CC(C)(C)OC3	-0.53	1.1	.	-4.8	.
CC(C(=O)Nc1nccs1)N1C(=O)C2CC=CCC2C1=O (configuration not stated)	0.67	0.1	11.6	8.6	-6.8
Nc1nonc1C(=O)NCCNCc1ccccc1OCc1ccccc1F	-0.09	23.1*	10.0	16.5	24.7
Cn1c(C(=O)NCCN2CCc3ccccc3C2)cc2c(=O)n(C)c3ccccc3c21	1.45	2.6	73.6*	13.3	2.0
COc1ccc(CCNC(=O)c2c(O)c3cccc4c3n(c2=O)CC4)cc1	-4.66*	0.1	3.9	0.7	-5.1
O=C1CC(N2CCOCC2)C(=O)N1Cc1ccc(N2CCCC2=O)cc1 (configuration not stated)	-3.2*	5.2	-9.0	3.7	1.6
Cn1c(C(=O)NCCN2CCOCC2)cc2c(=O)n(C)c3ccccc3c21	-0.57	-3.3	80.8*	.	1.7
CC(=NCc1ccco1)c1c(C)[nH]n(-c2nc3ccccc3s2)c1=O	0.84	-2.4	46.0*	-1.1	-5.8
CCCS(=O)(=O)N1CCCC(C(=O)NCCCN2CCN(c3cccc(Cl)c3)CC2)C1 (configuration not stated)	-1.41	-3.9	-0.4	7.7	5.5
CC(C)NC(=O)C1CCN(C(=O)c2cc3sccc3n2Cc2ccc(F)cc2)CC1	-0.19	-0.1	-2.8	-3.9	2.7
Cc1cc(NC(=O)Cn2nc(-c3ccccc3F)ccc2=O)ccc1-n1cnnn1	0.59	4.7	0.9	8.7	2.5
O=C(CSc1nc2ccccc2[nH]1)NCc1ccco1	-0.46	0.5	9.7	21.4	-6.3
CCn1cc(C(=O)Nc2cccc(C(=O)OC)c2)c(=O)c2ccc(C)nc21	-6.17*	-1.6	-7.4	-0.9	4.1
SMILES	WNV protease inh	CatB inh	CatS block	CatL block	CatB mix inh
CC1=C(C(=O)OC2CCCC2)C(c2ccc(C)o2)C2=C(CC(c3cccs3)CC2=O)N1 (configuration not stated)	0.45	5.7	19.3	8.1	5.6
Cc1nnc(SCc2nnc(-c3ccc(Cl)cc3)o2)n1-c1ccccc1	-0.07	4.3	4.2	26.4	3.3
C[C@]12C=CC(=O)C=C1CC[C@H]1[C@@H]3C[C@@H](O)[C@](O)(C(=O)CO)[C@@]3(C)C[C@H](O)[C@@]12F	-0.01	.	-3.2	94.2*	5.5
CCC(C(=O)O)n1nnc(-c2ccc(-c3ccc(OC)cc3)cc2)n1 (configuration not stated)	0.39	-3.0	3.7	65.7*	0.5
Cn1c(C(=O)NCCN2CCN(c3ccccc3F)CC2)cc2c(=O)n(C)c3ccccc3c21	-0.31	-2.8	39.2	30.4	8.3
CCCn1c(SCC(=O)Nc2ccc3c(c2)OCCO3)nnc1-c1ccco1	-3.87*	5.2	-0.3	-4.9	3.5
O=C(CCN1C(=O)c2ccccc2C1=O)OCN1C(=O)c2ccccc2C1=O	-0.28	-3.5	5.4	-4.6	-1.2
O=C(c1cc2ccccc2oc1=O)N1CCN(c2ccc(N3CCOCC3)nn2)CC1	-4.02*	0.6	-1.7	10.2	2.8
O=C(CNC(=O)c1ccco1)OCN1C(=O)c2ccccc2C1=O	0.12	21.5*	-10.1	1.3	25.2*
CNc1nc2sc3c(c2c(=O)n1C)CC(C)(C)SC3	-7.01*	3.3	9.4	-20.5	-1.2
COC(=O)CSC1=C(C#N)C(c2ccc(C)cc2)C2=C(CCCC2=O)N1 (configuration not stated)	-5.03*	8.7	21.0	.	2.4
Nc1nonc1C(=O)NCCNCc1cc(Br)ccc1OCc1ccccc1F	0.31	12.5	4.5	11.8	24.1
CC(=O)NCc1cn2c(C)csc2n1	-0.72	-6.4	5.6	.	3.1
COc1ccc(OC)c(C2C(C(N)=O)=C(C)Nc3nc(-c4cccc(Cl)c4)nn32)c1 (configuration not stated)	-4.81*	2.2	6.7	7.9	-0.9
CCCN(CCC)CCNC(=O)C(NS(=O)(=O)c1ccc2c(c1)CCC(=O)N2)c1ccccc1 (configuration not stated)	-0.33	1.3	81.7*	25.2	7.1
COc1ccc2c(c1OC)C(=O)NC(C)=C(C(=O)OC(C)(C)C)C2O (configuration not stated)	0.34	2.1	13.0	15.3	4.5
O=C(CSc1nc2ccccc2[nH]1)NCCN1CCCCC1	-1.75	1.0	-1.4	52.2*	1.2
Cc1ccc(/C=N/c2sc3c(c2C#N)CCCCC3)o1	-0.62	0.2	3.2	-1.2	1.3
O=C(Nc1ccc(Cl)cc1)NC1CCCC1Cc1ccco1 (configuration not stated)	-4.85*	-2.4	0.2	-2.8	-0.9
Cc1csc(NC(=O)CSc2nnc(-c3ccoc3C)n2Cc2ccco2)n1	0.76	0.3	6.8	11.1	7.8
Cc1ccnc(NC(=O)CCC(=O)N(CC(=O)NC2CCCCC2)Cc2ccc3c(c2)OCO3)c1	-0.44	-0.4	-3.8	-3.3	-6.2
Cc1ccc(/C=N/c2sc3c(c2C#N)CCC3)s1	0.02	5.0	-6.7	104.8*	0.0
CN(C(=O)COc1cc(=O)n(C)c2ccccc12)c1cccc(Cl)c1	0.07	0.5	-6.4	.	3.1

Compound activity as filed in PubChem BioAssay.
